Results on twelve compounds are retold here after ChEMBL document CHEMBL3988442, “University of Dundee, Small-Polar-MMV Screening Library” (2021).

Common to all, as to parameters: scale not given: direction of the effect not stated beside the values
Assay [1] addresses Protein translocase subunit SecA (Escherichia coli (strain K12)) (UniProt P10408). Kind of assay: Assay to Identify E. coli SecA ATPase Inhibitors. The class given is functional. Conditions: 30 µM.
The target in assay [2] is T1, Ubiquitin-activating enzyme e1, putative (Leishmania donovani (strain BPK282A1)) (UniProt E9BSI1).
T1 sequence (whole entry): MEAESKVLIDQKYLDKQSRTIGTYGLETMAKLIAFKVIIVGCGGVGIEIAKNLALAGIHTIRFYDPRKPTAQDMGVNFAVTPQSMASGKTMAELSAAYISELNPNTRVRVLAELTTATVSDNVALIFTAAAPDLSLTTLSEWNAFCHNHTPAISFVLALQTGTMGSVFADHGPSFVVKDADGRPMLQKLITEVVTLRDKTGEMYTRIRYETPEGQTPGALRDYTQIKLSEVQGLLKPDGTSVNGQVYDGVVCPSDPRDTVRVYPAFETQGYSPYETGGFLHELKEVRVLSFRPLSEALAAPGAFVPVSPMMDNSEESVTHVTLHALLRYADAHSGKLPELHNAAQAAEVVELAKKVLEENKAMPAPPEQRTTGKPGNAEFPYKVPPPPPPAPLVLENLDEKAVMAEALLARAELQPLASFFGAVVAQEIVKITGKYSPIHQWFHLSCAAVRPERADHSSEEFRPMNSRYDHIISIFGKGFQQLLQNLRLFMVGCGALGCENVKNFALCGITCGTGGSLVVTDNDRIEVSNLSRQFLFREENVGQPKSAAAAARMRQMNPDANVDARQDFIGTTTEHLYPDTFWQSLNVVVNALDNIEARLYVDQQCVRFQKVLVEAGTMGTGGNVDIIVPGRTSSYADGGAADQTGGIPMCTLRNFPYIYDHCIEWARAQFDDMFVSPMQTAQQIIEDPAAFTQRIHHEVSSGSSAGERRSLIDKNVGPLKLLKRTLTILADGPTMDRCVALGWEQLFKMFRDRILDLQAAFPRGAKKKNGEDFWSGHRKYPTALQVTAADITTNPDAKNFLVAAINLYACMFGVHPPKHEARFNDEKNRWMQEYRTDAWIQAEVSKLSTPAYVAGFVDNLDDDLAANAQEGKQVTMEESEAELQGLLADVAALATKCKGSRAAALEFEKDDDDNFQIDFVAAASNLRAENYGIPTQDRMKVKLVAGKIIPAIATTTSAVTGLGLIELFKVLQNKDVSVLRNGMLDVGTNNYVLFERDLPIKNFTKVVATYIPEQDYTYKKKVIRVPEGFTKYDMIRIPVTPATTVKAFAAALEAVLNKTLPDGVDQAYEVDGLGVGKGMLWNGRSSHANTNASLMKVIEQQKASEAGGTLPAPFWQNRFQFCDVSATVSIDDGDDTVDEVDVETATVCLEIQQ
Kind of assay: Leishmania donovani Ubiquitin Activating Enzyme (LdE1). The class given is functional. As to conditions: 30 µM.

In assay [3] the target is Sialic acid-binding Ig-like lectin 9 (Homo sapiens) (UniProt Q9Y336). In words: Hs-Siglec9 ALPHAscreen SOP 20170721. Conditions: 10 µM. For orientation: Alpha assays give light when donor and acceptor beads are brought close together.
Assay [4] deals with Trypanosoma cruzi. Kind of assay: Trypanosoma cruzi phosphomannomutase and mannose-1-phosphate guanylyltransferase assay. Format: functional. As to conditions: 10 µM.
Assay [5] has as its target T2, Arginase-2, mitochondrial (Homo sapiens) (UniProt P78540).
T2 sequence (whole entry): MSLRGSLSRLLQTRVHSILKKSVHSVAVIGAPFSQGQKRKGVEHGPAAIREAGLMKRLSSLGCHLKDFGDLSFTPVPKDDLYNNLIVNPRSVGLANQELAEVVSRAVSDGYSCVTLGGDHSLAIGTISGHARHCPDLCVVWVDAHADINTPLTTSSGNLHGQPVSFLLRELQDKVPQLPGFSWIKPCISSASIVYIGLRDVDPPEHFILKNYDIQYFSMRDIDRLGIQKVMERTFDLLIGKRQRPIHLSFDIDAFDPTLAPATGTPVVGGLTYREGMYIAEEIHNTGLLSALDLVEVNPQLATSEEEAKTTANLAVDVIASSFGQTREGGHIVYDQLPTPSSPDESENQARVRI
In words: in vitro enzyme assay to detect the production of urea directly proportional to the activity of Arginase II. Also: in the data most compounds retested in dose-response had high values. Format: functional. Conditions: 33.3 µM.

Assay [6] concerns the target T3, Proteasome subunit beta (Trypanosoma cruzi) (UniProt O96673).
T3 sequence (whole entry): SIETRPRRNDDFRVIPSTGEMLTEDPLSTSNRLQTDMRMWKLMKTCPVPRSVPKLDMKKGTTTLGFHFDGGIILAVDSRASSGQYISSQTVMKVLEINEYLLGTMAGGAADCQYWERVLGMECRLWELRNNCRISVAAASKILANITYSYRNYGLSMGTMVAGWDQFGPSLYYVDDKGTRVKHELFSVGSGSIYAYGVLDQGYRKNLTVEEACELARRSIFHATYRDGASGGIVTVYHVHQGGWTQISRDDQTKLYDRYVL
Kind of assay: Trypanosoma cruzi proteasome chymotrypsin-like activity (TcProtChymo) assay. Also: in the data most compounds retested in dose-response had high values. The class given is functional. As to conditions: 9.37 µM.

For assay [7], the species on record is Homo sapiens. In words: To identify inhibition of the IFN signalling (Jak-Stat) pathway via expression of an eGFP reporter gene under the control of an IFN-stimulated response element (ISRE) containing MxA promoter. Format: functional. Conditions: 30 µM. Background: A reporter such as luciferase makes a cellular process visible.
Assay [8] concerns the target T4, Tyrosyl-tRNA synthetase, putative (Trypanosoma cruzi (strain CL Brener)) (UniProt Q4DSP6).
T4 sequence (whole entry): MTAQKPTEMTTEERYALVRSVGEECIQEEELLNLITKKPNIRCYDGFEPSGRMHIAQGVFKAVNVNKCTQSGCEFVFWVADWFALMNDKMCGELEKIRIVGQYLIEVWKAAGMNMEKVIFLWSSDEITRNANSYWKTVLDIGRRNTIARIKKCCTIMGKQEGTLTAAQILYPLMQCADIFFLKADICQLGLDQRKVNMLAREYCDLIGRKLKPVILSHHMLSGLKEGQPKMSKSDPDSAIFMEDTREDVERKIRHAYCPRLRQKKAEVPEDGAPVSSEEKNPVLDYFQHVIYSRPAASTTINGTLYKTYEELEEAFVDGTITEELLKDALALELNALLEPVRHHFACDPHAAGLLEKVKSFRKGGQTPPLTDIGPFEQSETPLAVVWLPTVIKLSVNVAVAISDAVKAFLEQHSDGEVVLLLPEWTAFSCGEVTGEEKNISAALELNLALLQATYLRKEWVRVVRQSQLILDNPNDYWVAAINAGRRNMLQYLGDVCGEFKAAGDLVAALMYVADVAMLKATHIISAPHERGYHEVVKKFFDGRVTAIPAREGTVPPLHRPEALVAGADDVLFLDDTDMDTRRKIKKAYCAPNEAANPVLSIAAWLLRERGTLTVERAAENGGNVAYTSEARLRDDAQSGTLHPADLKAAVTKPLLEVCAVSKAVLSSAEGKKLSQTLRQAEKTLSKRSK
In words: Trypanosoma cruzi tyrosyl tRNA synthetase (TcYRS) _High Tyrosine SOP. Also: in the data most compounds retested in dose-response had high values. As to conditions: 30 µM. The class given is functional.

Assay [9] deals with T4, Tyrosyl-tRNA synthetase, putative (Trypanosoma cruzi (strain CL Brener)). Kind of assay: Trypanosoma cruzi tyrosyl tRNA synthetase (TcYRS) SOP. Format: functional. Conditions: 30 µM.
In assay [10] the target is Chromo domain-containing protein 1 (Saccharomyces cerevisiae (strain ATCC 204508 / S288c) (Baker's yeast)) (UniProt P32657). Kind of assay: ScCHD-1 Enzyme Inhibition Assay. Also: in the data most compounds retested in dose-response had high values. Format: functional. As to conditions: 30 µM.

The structures appear in SMILES notation. For part of these data: Entries with a potency or affinity are not part of this list.

Chromo domain-containing protein 1 (Saccharomyces cerevisiae (strain ATCC 204508 / S288c) (Baker's yeast)), sequence (P32657 whole entry, the tested form may be a part): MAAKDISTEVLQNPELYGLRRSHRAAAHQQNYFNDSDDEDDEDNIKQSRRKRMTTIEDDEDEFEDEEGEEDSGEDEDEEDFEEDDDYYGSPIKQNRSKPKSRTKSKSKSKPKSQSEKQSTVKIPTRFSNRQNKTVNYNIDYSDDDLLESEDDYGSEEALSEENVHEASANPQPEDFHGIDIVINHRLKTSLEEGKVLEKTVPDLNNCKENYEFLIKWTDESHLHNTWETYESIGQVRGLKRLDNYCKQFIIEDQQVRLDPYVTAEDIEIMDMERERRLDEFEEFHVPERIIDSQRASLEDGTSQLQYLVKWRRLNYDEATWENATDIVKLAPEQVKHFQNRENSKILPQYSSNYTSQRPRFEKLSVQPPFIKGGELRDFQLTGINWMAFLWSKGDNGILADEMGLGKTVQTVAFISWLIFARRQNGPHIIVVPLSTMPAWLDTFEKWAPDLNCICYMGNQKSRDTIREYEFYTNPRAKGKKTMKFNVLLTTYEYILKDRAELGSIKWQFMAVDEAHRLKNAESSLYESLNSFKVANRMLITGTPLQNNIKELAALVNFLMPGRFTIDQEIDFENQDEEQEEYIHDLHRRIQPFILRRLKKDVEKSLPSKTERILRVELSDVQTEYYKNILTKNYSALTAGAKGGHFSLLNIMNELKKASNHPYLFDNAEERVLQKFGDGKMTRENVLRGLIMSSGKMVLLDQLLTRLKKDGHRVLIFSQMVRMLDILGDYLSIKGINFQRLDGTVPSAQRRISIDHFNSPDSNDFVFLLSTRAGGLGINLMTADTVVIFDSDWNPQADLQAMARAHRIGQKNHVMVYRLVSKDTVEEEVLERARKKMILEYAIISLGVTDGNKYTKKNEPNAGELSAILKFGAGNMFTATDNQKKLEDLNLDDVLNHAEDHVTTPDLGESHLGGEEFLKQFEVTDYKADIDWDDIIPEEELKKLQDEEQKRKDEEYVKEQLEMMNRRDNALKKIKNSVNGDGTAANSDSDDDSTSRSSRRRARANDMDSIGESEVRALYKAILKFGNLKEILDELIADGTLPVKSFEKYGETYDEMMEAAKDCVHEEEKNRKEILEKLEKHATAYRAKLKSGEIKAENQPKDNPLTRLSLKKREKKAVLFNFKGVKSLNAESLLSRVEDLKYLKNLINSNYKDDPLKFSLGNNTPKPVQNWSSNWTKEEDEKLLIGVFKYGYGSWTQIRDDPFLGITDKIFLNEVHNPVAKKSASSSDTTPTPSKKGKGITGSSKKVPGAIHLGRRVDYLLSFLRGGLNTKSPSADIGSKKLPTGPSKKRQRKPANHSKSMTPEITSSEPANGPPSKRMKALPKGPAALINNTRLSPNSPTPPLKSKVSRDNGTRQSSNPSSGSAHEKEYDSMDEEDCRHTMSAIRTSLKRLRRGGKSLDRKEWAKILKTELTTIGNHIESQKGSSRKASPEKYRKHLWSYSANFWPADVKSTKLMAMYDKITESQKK
Sialic acid-binding Ig-like lectin 9 (Homo sapiens), sequence (Q9Y336 whole entry): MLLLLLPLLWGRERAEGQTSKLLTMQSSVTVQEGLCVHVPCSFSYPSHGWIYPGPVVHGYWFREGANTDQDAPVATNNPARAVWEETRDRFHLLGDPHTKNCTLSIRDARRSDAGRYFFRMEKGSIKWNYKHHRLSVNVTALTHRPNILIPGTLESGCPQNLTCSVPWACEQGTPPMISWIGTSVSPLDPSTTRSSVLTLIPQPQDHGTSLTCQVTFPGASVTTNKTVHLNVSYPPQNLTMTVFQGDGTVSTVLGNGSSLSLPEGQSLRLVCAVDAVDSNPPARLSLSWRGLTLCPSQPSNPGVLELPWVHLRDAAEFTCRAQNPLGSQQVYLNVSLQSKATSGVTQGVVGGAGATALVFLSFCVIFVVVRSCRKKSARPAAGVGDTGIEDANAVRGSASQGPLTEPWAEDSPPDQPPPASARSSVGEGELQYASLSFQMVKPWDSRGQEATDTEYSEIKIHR
Protein translocase subunit SecA (Escherichia coli (strain K12)), sequence (P10408 whole entry): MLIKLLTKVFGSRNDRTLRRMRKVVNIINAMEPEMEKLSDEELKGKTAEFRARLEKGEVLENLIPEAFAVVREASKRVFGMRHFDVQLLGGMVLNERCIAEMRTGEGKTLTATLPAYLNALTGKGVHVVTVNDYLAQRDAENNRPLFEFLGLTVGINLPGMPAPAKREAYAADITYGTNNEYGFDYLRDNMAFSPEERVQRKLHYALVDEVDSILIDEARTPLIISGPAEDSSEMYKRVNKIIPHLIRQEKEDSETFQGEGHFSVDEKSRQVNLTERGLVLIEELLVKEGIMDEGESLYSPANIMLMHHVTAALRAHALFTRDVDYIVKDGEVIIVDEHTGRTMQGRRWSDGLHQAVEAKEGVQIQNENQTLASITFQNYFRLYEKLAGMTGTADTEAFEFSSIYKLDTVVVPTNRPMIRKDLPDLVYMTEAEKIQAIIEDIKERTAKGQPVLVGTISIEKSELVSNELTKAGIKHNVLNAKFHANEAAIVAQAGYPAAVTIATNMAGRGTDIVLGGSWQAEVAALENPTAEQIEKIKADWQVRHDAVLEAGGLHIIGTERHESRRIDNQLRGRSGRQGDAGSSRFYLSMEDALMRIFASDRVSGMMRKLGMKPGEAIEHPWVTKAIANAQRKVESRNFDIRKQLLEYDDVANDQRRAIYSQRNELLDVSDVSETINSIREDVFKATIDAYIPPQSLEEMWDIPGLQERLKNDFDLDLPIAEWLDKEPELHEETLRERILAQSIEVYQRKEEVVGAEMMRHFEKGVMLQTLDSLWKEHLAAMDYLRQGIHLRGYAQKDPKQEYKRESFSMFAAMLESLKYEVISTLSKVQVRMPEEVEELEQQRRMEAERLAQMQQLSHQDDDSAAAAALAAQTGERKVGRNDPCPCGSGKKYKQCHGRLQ

Take `COCCC(=O)N1CCCC2(CCC(=O)N2CCOC)CC1` (stereo not given): the Percent Effect in [1] is -2.63%; in assay [2] it was 11.7%; in [3], -2.38%; in [4] it was -4.13%; in assay [5] it was 4.57%; in [6] it was -1.97%. In addition, the Percent Effect in assay [7] was 11.1%; in [8], 2.9%; in assay [9], 2.5%; in assay [10] it was -3.46%.

For `Cc1ccc(-c2nc(CN3CCCC3Cn3cc(C)cn3)no2)cc1` (stereo not given), the Percent Effect in [1] is -2.04%; in assay [2] it was 5.33%; in assay [3], 2.03%; in assay [4], 4.02%; in [5], -8.43%; in assay [6] it was 22.6%. Further, the Percent Effect in [7] is 12.1%; in assay [8], 1.58%; in assay [9], 10.3%; in [10], -12%.

As to `Cc1cc(C(=O)NCc2ccnc(N3CCN(C)CC3)c2)c(C)s1`, the Percent Effect in assay [1] was -2.97%; in assay [2], -28.2%; in assay [3] it was -3.6%; in [4] it was -0.657%; in assay [5], 3.69%; in assay [6], 3.67%. The Percent Effect is -0.506% in [7], 8.13% in assay [8], 20.5% in assay [9] and -3.48% in assay [10].

For `CCc1nc(CN2CCCN(C(=O)c3cn[nH]c3CC)CC2)cs1`, the Percent Effect in assay [1] is 0.744%; in assay [2], 17.9%; in [3], -17.5%; in [4], -0.282%; in assay [5], -6.97%; in assay [6], 10.2%. For the same compound, the Percent Effect in assay [7] is -6.8%; in assay [8], 6.22%; in assay [9] it was 13.2%; in assay [10] it was -6.17%.

As for `COc1ccc(CN2CCN(C(C)c3nc(C4CC4)no3)CC2)cc1` (stereo not given), the Percent Effect in assay [1] was -1.5%; in assay [2], 12.8%; in assay [3], 2.49%; in assay [4], 3.29%; in assay [5] it was -9.43%; in [6], 7.76%. The Percent Effect in assay [7] is 26.9%; in assay [8], 3.35%; in [9] it was 10.8%; in assay [10], -7.9%.

Turning to `c1ncn(CC2CCCN2Cc2cn3ccsc3n2)n1` (stereo not given), the Percent Effect in assay [1] was -3.52%; in assay [2], 5.13%; in assay [3] it was -17.1%; in assay [4] it was 7.61%; in [5], -1.23%; in assay [6], -4.86%. Further, the Percent Effect in assay [7] was -3.77%; in assay [8] it was 2.39%; in [9], 6.02%; in assay [10], 1.9%.

In the case of `CC(C)N(Cc1nc2c(cnn2C)c(=O)[nH]1)c1ccccc1`, the Percent Effect in assay [1] was -2.48%; in assay [2] it was 10.3%; in [3], -5.08%; in assay [4], 5.54%; in assay [5], 4.1%; in [6] it was 1.96%. Besides, the Percent Effect was 7.17% in assay [7], 5.26% in assay [8], 18.1% in [9] and -3.23% in assay [10].

For the compound `CN1CCN(CC2CC2)C(=O)c2cnc(N3CC[C@@H](O)C3)nc21`, the Percent Effect is -3.96% in [1]; 0% in [2]; -4.48% in [3]; -3.21% in assay [4]; -4.43% in [5]; 3.99% in assay [6]. The Percent Effect was -1.63% in [7], -2.63% in assay [8], -7.69% in [9] and -9.27% in assay [10].

Turning to `Cc1ncsc1CCC(=O)N1CCCC[C@H](N(C)C)C1`, the Percent Effect in assay [1] was -5.77%; in [2] it was 13.5%; in assay [3], 14.4%; in [4], 9.02%; in assay [5], 52.8%; in assay [6], 13.7%. The Percent Effect is 16.9% in assay [7], 7.98% in assay [8], 21.9% in assay [9] and -3.1% in assay [10].

Regarding `Cc1cnn(CC2CCN(CC(O)COc3ccc(F)cc3)CC2)c1` (stereo not given), the Percent Effect is -5.77% in assay [1]; 2.6% in assay [2]; -3.53% in assay [3]; -1.87% in [4]; -5.94% in assay [5]; 4.21% in [6]. The Percent Effect in assay [7] is 9.11%; in assay [8], 0.98%; in assay [9], 0%; in assay [10], -2.59%.

Regarding `O=C(CO)N1CCc2onc(Cn3cccn3)c2C1`, the Percent Effect in [1] was -5.41%; in assay [2], 3.9%; in assay [3] it was 3.29%; in assay [4], 1.27%; in assay [5], -1.62%; in assay [6], 7.5%. Besides, the Percent Effect is -4.61% in [7], 2.63% in assay [8], 5.13% in assay [9] and 0.404% in assay [10].

Turning to `COCC(=O)N1CCC2(CCN(Cc3ccccn3)CC2)CC1`, the Percent Effect in [1] is -4.25%; in [2] it was 6.49%; in assay [3] it was 6.7%; in assay [4], 4.77%; in [5] it was 11.7%; in assay [6], 12.3%. In addition, the Percent Effect was -3.67% in assay [7], 1.58% in assay [8], 5.13% in assay [9] and 15% in assay [10].
